Source: PubChem BioAssay (National Center for Advancing Translational Sciences (NCATS))
Most compounds without a hit are left out; they make up all but 2.8% or so of the library.
IP6K1 inh = Primary qHTS assay for small molecule inhibitors of Inositol hexaphosphate kinase 1 (IP6K1) | Inositol hexakisphosphate kinase 1 (Homo sapiens), Q92551 | IP6K1 kinase, ADP-Glo luminescence, 2 h; hits give low values | activity change, % (series mostly up to about 58 µM) | 140,000 compounds, 0.81% hits | AID 1645851, 2021; in the data active means activity change below about -25%; further: on the % scale 0 is the no-effect control and ±100 the full control effect
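ADP-Glo luminescence measures ADP made by human IP6K1 during a 2 h RT reaction with ATP/IP6 (mix at 1.3 mM/130 uM); top library doses 57.5 and 19.1 uM final.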
KDM5B inh = Primary screen for KDM5B Histone Demethylases FDH-coupled qHTS. AID 1347165, 2019. Lysine-specific demethylase 5B (Homo sapiens), Q9UGL1. KDM5B demethylase, FDH-coupled NADH fluorescence (FDH is formaldehyde dehydrogenase). 220,000 compounds, 2.6% hits. Potency, µM (highest dose often 57.7 µM), actives largely listed as inhibitors; further: potency means the concentration at half of the fitted maximal effect; 0% is about no effect; nearly all actives have a fitted effect of over 70% in size
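Compound dilutions met 200 nM (final) KDM5BΔAP for 10 min at room temperature before substrate addition. The substrate mix held 12.5 µM H3K4me3 with cofactors 25 µM α-ketoglutarate and 50 µM Fe²⁺. NADH signal gain over 30 min defined activity.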
IP6K1 conf = Confirmatory qHTS assay for small molecule inhibitors of Inositol hexaphosphate kinase 1 (IP6K1); shares compounds with IP6K1 inh; recombinant IP6K1 kinase, ADP-Glo luminescence, 2 h; Potency, µM (highest dose often 49 µM), without a hit: at the highest dose activity change, negative = inhibition, actives largely listed as inhibitors; 1,200 compounds, 13% hits; further: potency means the concentration at half of the fitted maximal effect; on the % scale 0 is the no-effect control and ±100 the full control effect; nearly all actives have a fitted effect of over 65% in size
Starred values were filed as active, the others as inactive; i = inactive; ? = inconclusive; nt = not tested or not shown. Unless noted, the call rests on the fitted dose curve; in most records, active means well fitted inhibition curve with a large enough effect; inconclusive means small, poorly fitted or top-dose-only effect; inactive means no such curve, though single readings can be large or run the other way.

SMILES | IP6K1 inh | KDM5B inh | IP6K1 conf
C=C1c2cccc(O)c2C(O)=C2C(=O)[C@]3(O)C(O)=C(C(N)=O)C(=O)[C@@H](N(C)C)[C@@H]3[C@@H](O)[C@H]12 | -37* | nt | -13%
COc1ccccc1-c1ccnc(N[C@H]2CO[C@H]3[C@@H]2OC[C@@H]3NS(=O)(=O)c2ccc(NC(C)=O)cc2)n1 | -6 | i | nt
COc1ccccc1-c1cccc(CN2CCC(NC(=O)Nc3ccc(C)c(F)c3)CC2)c1 | 16 | nt | nt
COc1nccnc1NC1CCN(C(=O)c2cnccn2)CC1 | 1 | ? | nt
CCOC(=O)c1c(NC(C)=O)c2c3c(sc2n1Cc1nc(-c2ccccc2Cl)oc1C)CCCC3 | -30* | ? | 11%
CC(C)c1ccc(CN2CC(CNc3cccnc3)C3(C2)CN(c2ccccc2)C3)cc1 (configuration not stated) | 1 | ? | nt
CCc1cccc(NC(=O)c2cc3c(=O)n(Cc4ccccc4)ccc3nc2C)c1 | -27* | ? | 31%
COC(=O)c1cc(-c2ccccn2)nc2ccccc12 | nt | i | nt
O=[S+]([O-])(Cc1ccccc1)N1C[C@@H](CO)[C@@H]2Oc3ccc(Cl)cc3[C@@H]21 | 11 | nt | nt
Cc1nn2c(=O)cc(COC(=O)c3ccc(F)cc3)nc2s1 | -27* | i | -13%
COc1cccc(CNC(=O)C2CCN(C(=O)c3ccc(-c4ccccc4OC)cc3)CC2)c1 | 2 | nt | nt
CCNC(=O)OC1CCN(C(=O)CC(C)C)CC(=O)N(C)c2ccccc21 (configuration not stated) | -3 | nt | nt
Cc1ccc(S(=O)(=O)N2CCCc3cc(NS(=O)(=O)c4cccc(Cl)c4)ccc32)cc1 | -26* | i | 6%
OCc1cccc(-c2cc(-c3ccncc3)c3cncn3c2)c1 | 14 | ? | nt
Cc1nn(-c2ccccc2)c2c1C(C1CC1)N(C1CCN([S+](C)(=O)[O-])C1)C2=O (configuration not stated) | -7 | nt | nt
Cc1oncc1C(=O)Nc1cccc2ccccc12 | nt | i | nt
Cn1ncc(N2CCC(CNC(=O)c3cccc(CO)n3)C2)cc1=O (configuration not stated) | 19 | i | nt
Cc1cccc(CNC(=O)c2cc3c(N4CCCC4)nc(C)cn3n2)c1 | 7 | i | nt
COC(=O)N1CCC(N2C(=O)c3c(c(C)nn3-c3ccccc3)C2C2CC2)C1 (configuration not stated) | 0 | nt | nt
CC(=O)c1cccc(NC(=O)CN(CCc2ccccc2)S(C)(=O)=O)c1 | nt | i | nt
CCc1noc(-c2ccn3c(CNC(=O)c4ccccc4C)nnc3c2)n1 | 15 | i | nt
O=C(Cc1ccc(F)cc1)NC1CN(c2ccnc3ccnn23)C1 | 1 | nt | nt
Cc1nn(-c2ccccc2)c2sc(C(=O)Nc3cccc(O)c3)cc12 | -27* | i | ?
COc1ccc(-c2nc(-c3c(C)noc3C)cc3cc(CN(C)C)oc23)cn1 | -49* | 32µM* | ?
Cc1noc(C)c1-c1cc2cc(C(C)C)oc2c(-c2cccc(CO)c2)n1 | 3 | ? | nt
SMILES | IP6K1 inh | KDM5B inh | IP6K1 conf
COc1ccc(-n2c(=O)c3c(n2Cc2ccccc2)CN(CCCc2ccccc2)CC3)cc1 | -28* | i | -11%
Cc1cccc(NC(=O)N2CCN(C3=Nc4ccccc4Oc4ccccc43)CC2)c1C | nt | i | nt
COCCNC(=O)C[C@@H]1C[C@H]2O[C@H](CN)[C@@H](O)[C@H]2O1 | 8 | i | nt
Cn1cc(-c2cc(=O)c3ccnc(NC4CCOCC4)c3o2)cn1 | -17 | i | nt
CCCCNc1oc(-c2ccc(COc3ccc(OC)cc3)o2)nc1C#N | -31* | ? | -1%
Cc1cccc(NC(=O)Cn2nnc(C(=O)Nc3ccc(F)c(Cl)c3)c2N)c1 | -34* | i | -17%
COc1cccc(-c2nc3cc4c(cc3cc2CN2CCCOCC2)OCO4)c1OC | -35* | 28µM* | -19%
O=C1CCN(C[C@@H](O)COCc2ccccc2)c2ccc(F)cc2CN1C1CCCC1 | 4 | nt | nt
O=C(NCCc1ccccc1)c1cn2cc(-c3ccc(F)cc3)sc2n1 | 6 | nt | nt
O=C1CO[C@H]2CN(c3ncccn3)C[C@H]2N1CC1CCCCC1 | -27* | 35µM* | -12%
CCOc1ccc(Cn2c(CNS(=O)(=O)c3ccc(Cl)s3)nc3cccnc32)cc1 | -28* | ? | ?
COc1ccccc1-c1cc(-c2ccncc2)c2cncn2c1 | -6 | ? | nt
Cn1c(=O)c(=O)n(C)c2cc(N3CCOCC3)c(NS(=O)(=O)c3ccc(Cl)cc3)cc21 | -32* | ? | -4%
CSc1ccc(-c2cccc(C(=O)NCC(=O)N(C)C)c2)cc1 | -2 | nt | nt
Cc1cc(C(=O)OCC(=O)c2ccc(OC(=O)c3ccccc3)cc2)c2ccccc2n1 | nt | i | nt
COc1ccccc1C(=O)NC1CCN(c2ccnc3ccnn23)CC1 | -4 | nt | nt
COc1ccccc1-c1cccc(C(=O)N2CCC[C@H]2C(=O)N2CCC(c3ccccc3)CC2)c1 | 3 | nt | nt
CCN(CCNC(=O)C1CCCCC(=O)N1)Cc1ccccc1 (configuration not stated) | -6 | nt | nt
COc1cccc(-c2cccc(C(=O)N3CCN(C(=O)c4ccc(C(F)(F)F)cc4)CC3)c2)c1 | 8 | nt | nt
O=C(NCc1ccccc1Cl)c1nc2sccn2c1-c1ccc(C(F)(F)F)cc1 | 2 | nt | nt
O=C(c1cc(C2CC2)nc2onc(C3CCCNC3)c12)N1CCCCC1 (configuration not stated) | -8 | ? | nt
CCOc1ccccc1CN1C(=O)c2ccccc2C1C(=O)NC1CCCCCC1 (configuration not stated) | -41* | i | -18%
Cc1ccc(-c2csc(=Nc3ccc(F)cc3)n2Cc2ccc3c(c2)OCO3)cc1C | -36* | ? | -5%
Cc1ccc(-c2cc3c(=O)n(CCNC(=O)c4ccc5ccccc5n4)ccn3n2)cc1C | -5 | ? | nt
O=C(Nc1ccc(N2CCOCC2)c(C(=O)O)c1)c1ccc(Br)cc1 | -33* | ? | ?
SMILES | IP6K1 inh | KDM5B inh | IP6K1 conf
COc1ccccc1-c1cc(C(=O)NCc2ccc(C(F)(F)F)cc2)c2cnn(C)c2n1 | 0 | nt | nt
CCc1ccc(NC(=O)Cn2c(=O)nc(-c3ccccc3F)c3cc(Cl)ccc32)cc1 | 27 | i | nt
CC(=O)c1cccc(NC(=O)Nc2nnc(N3CCCC3)s2)c1 | -38* | i | -19%
O[C@H]1[C@H](NCc2cnc3ccccc3c2)[C@@H](c2ccc(N3CCOCC3)nc2)C[C@H]1O | -2 | i | nt
O[C@]1(c2ccccc2)CCN(Cc2ccco2)C[C@H]1N1CCCC1 | 18 | ? | nt
Cc1cc(Nc2nc(NC(C)c3ccc(F)cc3)c(C#N)cc2F)n[nH]1 (configuration not stated) | nt | nt | -9%
Cc1noc(C)c1Cc1ccc(C(=O)NCCc2noc(-c3ccccc3)n2)o1 | 19 | nt | nt
